Source: PubChem BioAssay
IL1B secr inh – qHTS for Inhibitors of Inflammasome Signaling: IL-1-beta AlphaLISA Primary Screen. THP-1 LPS/ATP IL-1B secretion, AlphaLISA, 16 h; active compounds read low. activity change, % at 57.5 µM. 360,000 tested, 4.7% active. AID 743279, 2014; in the data active = activity change below about -50%; inconclusive = mostly about -30% to -49%
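THP-1 cells pretreated 1 hr with compounds (up to 57.5 uM final), then stimulated with LPS (250 ng/mL final) plus ATP (1.25 mM final); secreted IL-1B measured by AlphaLISA after 16 hr, decreased signal indicating inhibition.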
TDP1 cell noCPT – qHTS for Inhibitors of human tyrosyl-DNA phosphodiesterase 1 (TDP1): qHTS in cells in absence of CPT; 420,000 tested, 15% active; Potency, µM (doses to about 46.2 µM), for inactives: at the highest dose activity change, negative = growth inhibition, most hits filed as inhibitors; DT40 Tdp1-/- hTDP1 cells, no CPT, ATP luminescence, 48 h; also: potency is read from the fitted curve at half-maximal effect; nearly all actives have a fitted effect of over 55% in size
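Cells were dispensed at 400 per well, compounds added by pin tool, plates incubated ≥48 hr at 37 °C, then CellTiter-Glo added for 30 min at room temperature before luminescence reading. Line: DT40 Tdp1-/- complemented with hTDP1; camptothecin omitted.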
HT1080 IDH1KD tx – qHTS for induction of synthetic lethality in tumor cells producing 2HG: qHTS for the HT-1080-IDH1KD cell line; HT-1080 IDH1 knockdown viability, ATP luminescence, 48 h; Potency, µM (doses to about 46.1 µM), for inactives: at the highest dose activity, negative = toxicity, actives largely listed as cytotoxic; 360,000 tested, 2% active; AID 686971, 2013;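 also: potency is read from the fitted curve at half-maximal effect; 0% = DMSO wells and -100% = cell-free medium wells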
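After a 2 h attachment period, IDH1KD HT-1080 cells took pin-transferred compound for 48 h at 37 °C; ATP-based luminescence after 10 min room-temperature reagent incubation reported viability.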
TDP1 cell CPT – qHTS for Inhibitors of human tyrosyl-DNA phosphodiesterase 1 (TDP1): qHTS in cells in presence of CPT; chicken DT40 Tdp1-/-;hTDP1 cells + 20 nM CPT, ATP luminescence, 48 h; Potency, µM (titrated, usually from 46.2 µM), for the others: top-dose activity change, negative = growth inhibition, usual class: inhibitors; 420,000 tested, 12% active; AID 686979, 2013; also: potency is read from the fitted curve at half-maximal effect; nearly all actives have a fitted effect of over 55% in size
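Chicken DT40 Tdp1-/- cells stably complemented with human TDP1 were seeded at 400 cells/well in medium containing 20 nM camptothecin, exposed to pin-transferred compounds, and grown at 37 °C for at least 48 hr. Viability was read as ATP luminescence.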
HT1080-NT tox – qHTS for induction of synthetic lethality in tumor cells producing 2HG: qHTS for the HT-1080-NT fibrosarcoma cell line; 360,000 tested, 1.6% active; Potency, µM (top dose mostly 46.1 µM), for inactives: at the top dose activity, negative = less viability, most hits filed as cytotoxic; HT-1080-NT fibrosarcoma viability, CellTiter-Glo ATP luminescence, 48 h;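 also: NT is the 2HG producing partner of a matched IDH1 knockdown line; potency is read from the fitted curve at half-maximal effect; 0% = DMSO-treated cells and -100% = media-only wells without cells; nearly all actives have a fitted effect of over 55% in size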
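Viability by CellTiter-Glo luminescence after 48 h compound exposure at 37C of HT-1080-NT cells (750/well, RPMI, 5% FBS). % activity scaled between DMSO wells and medium-only wells, then curve-fitted and categorized by curve class.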
An asterisk follows results filed as active; ? = inconclusive; nt = no result shown; [ ] = another dose, or the depositor's remark. An excerpt weighted towards active compounds, which were near 19% of everything screened. Unless noted, calls follow the shape of the dose curve; as a rule, active = well fitted curve in the direction sought with a large enough effect; inconclusive = small, poorly fitted or top-dose-only effect, or another doubt; inactive = no such curve, though single readings can be large; an effect the other way counts as inactive or inconclusive. Unless noted, % is scaled to controls: 0 for no effect and ±100 for the full control effect.

SMILES	IL1B secr inh	TDP1 cell noCPT	HT1080 IDH1KD tx	TDP1 cell CPT	HT1080-NT tox
C[N+]1(CC(=O)c2c3ccccc3cc3ccccc23)CCOCC1	nt	10µM*	nt	16µM*	nt
CCOC(=O)c1c(C)n(-c2ccccc2)c2ccc(OC(=O)c3cccc(OC)c3OC)cc12	nt	-26%	nt	-18%	nt
O=C(NC1CC1)C1=NOC(CNc2ncc(C(F)(F)F)cc2Cl)C1 (stereo not drawn)	-22	-12%	-4%	0%	0%
CCOc1ccc(C(=O)Nc2ccc3[nH]ncc3c2)cc1	-6	0%	-26%	?	-29%
N#CC1=C(N)N2C(=C(C#N)C13CCCCC3)SC1CCCCC12O (stereo not drawn)	11	13µM*	2%	10µM*	2%
O=C(COC(=O)c1ccc([N+](=O)[O-])o1)Nc1ccc2c(c1)OC(F)(F)O2	-6	-1%	3%	-23%	4%
CCn1c(SCc2c(F)cccc2Cl)nc(=O)c2c(C(=O)OC)cc(C3CC3)nc21	nt	?	nt	-8%	nt
Cc1cc(=O)n(CC(=O)NC(C)c2ccccc2)c2c1c(C)nn2C (stereo not drawn)	nt	8.2µM*	nt	15µM*	nt
CCOC(=O)[C@@H]1[C@H]2COc3cc(OC)ccc3[C@@H]2N2C(=O)N(c3ccccc3)C(=O)[C@]12C	-7	-24%	-9%	-19%	0%
CNc1ccc(C=O)cc1Cl	nt	-3%	nt	-1%	nt
C=CCn1c(=O)c2c3c(sc2n2c(Nc4ccc(OC)cc4)nnc12)CCCC3	-71*	8.2µM*	8%	9.2µM*	2%
COC(=O)c1ccccc1NC(=S)N(Cc1ccc2c(c1)OCO2)Cc1cc2cc(C)ccc2[nH]c1=O	-15	?	-13%	21µM*	0%
O=[N+]([O-])c1cc(Cl)cc(/C=N/Nc2nc3ccccc3s2)c1O	33	0.92µM*	18µM*	0.33µM*	21µM*
C=C(C)CN1CCN(S(=O)(=O)c2ccc(C)c(N(C)S(=O)(=O)c3ccc(C)cc3)c2C)CC1	-1	10µM*	0%	23µM*	-3%
CCOc1ccc(CCN2C(=O)C(=O)N([C@@H](Cc3ccccc3)CN3CCC[C@H]3CN3C(=O)C(=O)NC[C@@H]3Cc3ccccc3)C[C@@H]2CC(C)C)cc1	-79*	18µM*	1%	?	-7%
CCc1ccccc1NS(=O)(=O)c1ccc2c(c1)CCCN2C(=O)C1CCC1	nt	21µM*	nt	?	nt
Cc1cc(NC(=O)COC(=O)c2ccc(S(=O)(=O)N3CCCc4ccccc43)cc2)no1	38	3.3µM*	4.1µM*	3.7µM*	4.1µM*
O=C(Cn1ncc2c1-c1ccccc1OC2)N1CCN(Cc2ccc3c(c2)OCO3)CC1	14	?	1%	-30%	-25%
Cc1nn(-c2ccc(Cl)cc2)c(Cl)c1/C=N/NC(=O)c1ccc(NS(=O)(=O)c2cccs2)cc1	?	18µM*	?	18µM*	?
O=c1oc2ccccc2c(O)c1/C=N/c1ncccn1	12	-10%	-25%	-13%	0%
COc1ccc(NC(=O)CSc2ccc3nc(-c4ccccc4)cn3n2)c(OC)c1	nt	9.2µM*	nt	12µM*	nt
Oc1c(Cl)cc(Cl)c2c1NCCC2	14	10µM*	-22%	6.5µM*	-2%
Cc1ccc(N(Cc2cc3cc(C)ccc3[nH]c2=O)S(=O)(=O)c2ccccc2)cc1	-2	15µM*	-28%	23µM*	-24%
CC1Cc2ccccc2N1C(=O)CSc1nnnn1Cc1ccccc1 (stereo not drawn)	-13	?	-20%	?	-17%
CC(C)(C)c1ccc(S(=O)(=O)N2CCC(CO)(CC3CCCCO3)CC2)cc1 (stereo not drawn)	-72*	?	-17%	?	-28%
SMILES	IL1B secr inh	TDP1 cell noCPT	HT1080 IDH1KD tx	TDP1 cell CPT	HT1080-NT tox
O=C(c1ccc(Cl)cc1)N1CCN(c2ncccn2)CC1	4	-8%	23%	3%	20%
O=C(Nc1ccc(Br)cc1)c1cc(S(=O)(=O)N2CCc3ccccc32)ccc1F	nt	15µM*	nt	15µM*	nt
Cc1ccc(C(=O)NS(=O)(=O)c2ccc(C)cc2)cc1	14	-1%	-3%	-16%	-5%
Cc1cn2c(=O)c(S(=O)(=O)NCCc3ccccc3)c(C)nc2s1	nt	-7%	nt	-23%	nt
COc1cccc(CNC(=O)CCCc2cn(C)c3ccccc23)c1	-23	5%	-2%	0%	1%
CC(C)c1ccc(Nc2ncnc3c2c(-c2ccccc2)cn3-c2ccccc2)cc1	nt	?	nt	3.7µM*	nt
COc1ccc2sc(N(CCN(C)C)C(=O)c3ccc4ccccc4c3)nc2c1	-7	?	-3%	-25%	4%
COc1cccc2c1C(=O)c1ccc3ccccc3c1C2=O	4	?	-9%	-8%	-6%
CCOC(=O)c1c(C)n(-c2ccccc2)c2ccc(OC(=O)COc3ccccc3)cc12	nt	-14%	nt	?	nt
Cc1cc(C)c2nc(-c3ccncc3)cc(C(=O)N3CCN(Cc4ccccc4Cl)CC3)c2c1	-75*	?	?	?	?
COc1ccc(S(=O)(=O)N2CCN(C(=O)CC3CC4CCC3C4)CC2)cc1 (stereo not drawn)	?	?	-9%	-52%	1%
S=C(NCC1CCCO1)N1CCN(Cc2ccccc2Cl)CC1 (stereo not drawn)	28	?	-17%	?	1%
COc1ccc(CCC(=O)Nc2cccc(S(=O)(=O)N3CCCCCC3)c2)cc1OC	-23	15µM*	-20%	?	-9%[9.24 µM]
COc1cccc(OCc2nc3ccccc3n2Cc2ccccc2)c1	nt	18µM*	nt	?	nt
CC1CN(CCNC(=O)C2CCCc3c2[nH]c2ccccc32)Cc2ccccc2O1 (stereo not drawn)	nt	?	nt	18%[9.04 µM]	nt
O=C(Nc1ccccc1)c1cc(-c2ccccc2Cl)no1	5	16µM*	13%	16µM*	18%
COc1ccc(OCC(=O)Nc2cccc(OC)c2)cc1	4	-10%	-25%	-3%	-2%
